Calls of active or inactive are those of the source. Calls follow the shape of the full dose curve.

Sequence of DNA repair nuclease/redox regulator APEX1 (Homo sapiens) (P27695 whole entry, looked up): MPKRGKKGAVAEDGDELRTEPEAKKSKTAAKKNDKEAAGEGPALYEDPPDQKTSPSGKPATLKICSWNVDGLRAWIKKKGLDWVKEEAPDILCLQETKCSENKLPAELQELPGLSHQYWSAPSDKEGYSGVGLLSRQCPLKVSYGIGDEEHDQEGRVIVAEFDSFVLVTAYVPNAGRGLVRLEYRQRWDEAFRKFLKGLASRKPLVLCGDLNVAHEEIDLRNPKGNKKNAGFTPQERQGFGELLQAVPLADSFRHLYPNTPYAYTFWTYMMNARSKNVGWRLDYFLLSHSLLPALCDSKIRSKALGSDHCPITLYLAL

In the assay the target is DNA repair nuclease/redox regulator APEX1 (Homo sapiens) (UniProt P27695). Kind of assay: Radiotracer Incision Assay (RIA) for Inhibitors of Human Apurinic/apyrimidinic Endonuclease 1 (APE1). The note with it: Recombinant APE1, radiolabeled AP-DNA incision, gel. The text has this:
The apurinic/apyrimidinic endonuclease APE1 is the primary mammalian enzyme responsible for the removal of abasic (or AP) sites in DNA and functions centrally in the base excision DNA repair (BER) pathway. […] Thus, targeting APE1 could improve the efficacy of current treatment paradigms by promoting selective sensitization or protection of diseased and normal cells, respectively. This secondary Radiotracer Incision Assay was implemented to validated hits from the primary screen (AID 2517).
Recombinant wild type APE1 protein was purified as previously described (Erzberger et al., NAR, 1998). Fifty pg of APE1 (~140 pM) was incubated without (positive control containing 1% DMSO) or with 100 microM of the indicated inhibitor at room temperature in RIA buffer (50 mM Tris pH 7.5, 25 mM NaCl, 1mM MgCl2, 1 mM DTT, 0.01% Tween -20) for 15 min. One-half pmol of 32P 5'-radiolabeled AP-DNA substrate (18 mer) was added to a 10 microL final volume (see Wilson et al., JBC, 1995), and the reactions were incubated at 37 °C for 5 min and stopped by adding stop buffer (0.05% Bromophenol blue/ Xylene cyanol dissolved in 95% formamide, 20 mM EDTA) and heating at 950C for 10 min. Intact substrate was separated from incised product on a 15% polyacrylamide denaturing gel in tris boric acid EDTA buffer. Following electrophoresis, the gel was subjected to standard phosphoimager analysis using the ImageQuant 5.2 software, and the percent incision activity (amount of substrate converted to product) was calculated.
On to `CC(=O)Nc1sc2c(c1-c1nc3ccccc3s1)CCN(C)C2`, for which the Potency is 5 µM (active). For `CC(=O)Nc1sc2c(c1-c1nc3ccccc3s1)CCN(C(C)C)CC2` the value was 13 µM (active); for `CC(=O)Nc1sc2c(c1-c1nc3ccccc3s1)CCN(C(C)C)C2`, 19 µM (active); for `CC(=O)Nc1sc2c(c1-c1nc3ccccc3s1)CCCNC2`, 7 µM (active).

Consider `CC(=O)Nc1sc2c(c1-c1nc3ccccc3s1)CCS(=O)(=O)C2`, for which the Potency was 77 µM (active).

Take `CC(=O)Nc1sc2c(c1-c1nc3ccccc3o1)CCN(C(C)C)C2`: the Potency is 13 µM (active). The figure for `CC(=O)Nc1sc2c(c1-c1nc3ccccc3s1)CCN(C(C)=O)C2` is 5 µM (active). The figure for `O=C(Nc1sc2c(c1-c1nc3ccccc3s1)CCNC2)C(F)F` is 4 µM (active); for `CC(=O)Nc1sc2c(c1-c1nc3ccccc3s1)CCNC2` it is 5 µM (active). On to `CC(=O)Nc1sc2c(c1-c1nc(-c3ccccc3)cs1)CCN(C(C)C)C2`, for which the Potency is 3 µM (active). The figure for `CC(=O)Nc1sc2c(c1-c1nc3ccccc3s1)CN(C(C)C)C2` is 4 µM (active); for `CC(=O)Nc1sc2c(c1-c1nc3ccccc3s1)CCCN(C(C)C)C2` it is 14 µM (active).

For the origin of these results see PubChem BioAssay AID488940 (National Center for Advancing Translational Sciences (NCATS), 2010).
